Bioassay records as filed in PubChem BioAssay.
Compounds with a hit are over-represented: about 8% of the library has one in this group of screens.
KB-3-1 tox = qHTS assay for MDR1-selective chemotherapeutics: Primary screen using the parental adenocarcinoma cell KB-3-1. KB-3-1 viability, CellTiter-Glo ATP luminescence, 72 h. Potency, µM (top dose mostly 46.1 µM), hits mostly cytotoxic. 400,000 compounds, 1.4% hits. AID 1347075, 2019; note: nearly all actives have a fitted effect of over 60% in size
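Viability of parental KB-3-1 cells, measured by CellTiter-Glo luminescence, followed a 72 h incubation at 37 °C with pinned compounds in phenol-red-free DMEM containing 10% FBS.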
KB-V1 cytotox = qHTS assay for MDR1-selective chemotherapeutics: Primary screen using the drug-selected MDR subline cells KB-V1; KB-V1 MDR cells viability, CellTiter-Glo, 72 h; Potency, µM (doses to about 46.1 µM), most hits filed as cytotoxic; 400,000 compounds, 3.4% hits; note: nearly all actives have a fitted effect of over 60% in size
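Compound-treated KB-V1 multidrug-resistant cells, 72 h, 37 degrees C; viability by CellTiter-Glo. Fitted qHTS curves give the values.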
HT1080 IDH1KD tx = qHTS for induction of synthetic lethality in tumor cells producing 2HG: qHTS for the HT-1080-IDH1KD cell line; HT-1080 IDH1 knockdown viability, ATP luminescence, 48 h; Potency, µM (series often up to 46.1 µM), hits mostly cytotoxic; 360,000 compounds, 2% hits; AID 686971, 2013
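IDH1KD HT-1080 cells, 750/well, RPMI + 5% FBS; compound pinned after 2 h settling; 48 h, 37 °C; CellTiter-Glo luminescence; % activity normalised to DMSO and no-cell wells; curves fitted, classed by r2 and efficacy.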
SW480 rereplic = A quantitative high throughput screen for small molecules that induce DNA re-replication in SW480 colon adenocarcinoma cells. SW480 DNA re-replication, Hoechst DNA content imaging, 48 h. Potency, µM (doses to about 46.1 µM), actives largely listed as activators. 340,000 compounds, 1.8% hits. AID 624297, 2012; note: nearly all actives have a fitted effect of over 55% in size
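First, 250 cells per well were seeded. Next, compound or vehicle (23 nL) was pinned in, plates sat 48 hr at 37 C. Finally Hoechst was added for 40 min before fluorescence scanning.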
MCF10A rerep = A quantitative high throughput screen for small molecules that induce DNA re-replication in MCF 10a normal breast cells. MCF 10A DNA re-replication, Hoechst nuclear intensity, 48 h. Potency, µM (top dose mostly 46.1 µM), hits mostly activators. 350,000 compounds, 2.9% hits; note: nearly all actives have a fitted effect of over 50% in size
HT1080NT lethal = qHTS for induction of synthetic lethality in tumor cells producing 2HG: qHTS for the HT-1080-NT fibrosarcoma cell line; HT-1080-NT fibrosarcoma viability, CellTiter-Glo ATP luminescence, 48 h; Potency, µM (series often up to 46.1 µM), actives largely listed as cytotoxic; 360,000 compounds, 1.6% hits;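 note: NT is the 2HG producing partner of a matched IDH1 knockdown line; nearly all actives have a fitted effect of over 55% in size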
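750 cells/well, RPMI + 5% FBS; 2 h settle, compound pin-transfer, 48 h at 37 degrees C. CellTiter-Glo 10 min RT, luminescence. Normalized to DMSO and media-only wells.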
Numbers stand for hits; 0 = inactive; ? = inconclusive; - = no result shown; [ ] = remark or other dose. Calls come from the whole dose curve; as a rule, active = well fitted curve in the direction sought with a large enough effect; inconclusive = small, poorly fitted or top-dose-only effect, or another doubt; inactive = no such curve, though single readings can be large; an effect the other way counts as inactive or inconclusive.

SMILES	KB-3-1 tox	KB-V1 cytotox	HT1080 IDH1KD tx	SW480 rereplic	MCF10A rerep	HT1080NT lethal
CCOc1ccccc1/C=N/n1c(C2CCCCC2)n[nH]c1=S	0	0	0	0	26µM	0
COc1ccc(C)c2sc(NC(=O)c3ccc(S(=O)(=O)N4CCCCC4)cc3)nc12	0	?	-	-	-	-
COc1cccc(-c2ccc3ncnc(NCc4cccs4)c3c2)c1	0	0	-	?	?	-
Cc1ccc(C)c(S(=O)(=O)N2CCN(C(=O)CCC(=O)NCc3ccc(Cl)cc3Cl)CC2)c1	0	0	0	0	20.6µM	0[9.24 µM]
O=C(NNc1nc2cc3c(cc2s1)OCO3)c1cccc(F)c1	?	0	0	?	0	0
COc1ccc(-c2ccc(CCC(=O)O)n2-c2cc(OC)ccc2OC)cc1	?	?	?	-	-	23µM
O=[N+]([O-])c1ccc(Oc2cccnc2)c([N+](=O)[O-])c1	?	0	?	?	5.8µM	?
CCc1nc(N2CCN(C(=O)c3ccco3)CC2)c2c3c(sc2n1)CCCC3	?	?	0	0	0	0
Cc1ccc(NC2=CC(=O)CC(c3ccc(Cl)cc3)C2)cc1 (stereo not given)	0	?	0	0	0	0
C/C(CC1CC(C)OC1=O)=N\NC(N)=S (stereo not given)	0	0	0	?	0	0
CCOC(=O)Nc1ccc2c(CN3C(=O)NC(CC)(CC)C3=O)cc(=O)oc2c1	0	0	0	0[9.22 µM]	0	0
O=C(/C=C/c1ccco1)Oc1cccc2cccnc12	0	0	20.6µM	?	0	?
COc1cc(C(=O)N/N=C/c2ccc(OC(=O)c3ccccc3)c(OC)c2)ccc1O	?	0	0	21µM	0	0
Cc1ccnc(NC(c2ccsc2)c2ccc3ccc(C)nc3c2O)c1 (stereo not given)	0	0	15µM	?	?	?
CCOC(=O)c1c(S(=O)(=O)N2CCC(C(=O)Nc3ccccc3OC)CC2)c(C)n(CC)c1C	0	?	-	-	-	-
N#C/C(=C(/O)CCl)c1nc2ccccc2[nH]1	?	23.1µM	?	?	?	?
O=C(CCN1C(=O)/C(=C/c2ccccc2Cl)SC1=S)N1CCCC1	?	?	?	14.6µM	?	?
CCn1cc(C(=O)NCc2ccc(C)cc2)c(=O)c2cc(S(=O)(=O)N(C)C3CCCCC3)ccc21	0	0	-	-	-	-
CN(C)c1c(Cl)cc(/C=C2\C=Cc3ccccc32)cc1Cl	0	0	-	-	-	-
CCOc1ccc(-c2csc(/C(C#N)=C\c3ccc(O)c([N+](=O)[O-])c3)n2)cc1	20.6µM	5.17µM	?	?	?	14.6µM
Cn1cccc1/C=C1\SC(=Nc2cccc(O)c2)NC1=O	?	0	14.6µM	0	9.2µM	?
COC1=C(Nc2ccc(OC)cc2)C(=O)C(OC)=C(Nc2ccc(OC)cc2)C1=O	0	0	0	0	0	0
O=[N+]([O-])c1ccc(Nc2ccccc2)c2nonc12	0	0	0	0	0	0
COc1ccc(CN2C(=O)N(c3ccc(F)cc3)C(=O)C2CC(=O)Nc2ccccc2)cc1 (stereo not given)	0	0	-	-	-	-
CCn1c(C)c2c(C)nnc(C)c2c1C	0	0	0	0[9.22 µM]	0	0
SMILES	KB-3-1 tox	KB-V1 cytotox	HT1080 IDH1KD tx	SW480 rereplic	MCF10A rerep	HT1080NT lethal
O=C(NCCN1C(=O)S/C(=C\c2ccccc2Cl)C1=O)C1=COCCO1	?	?	0	?	7.31µM	0
CCCCNc1c(-c2ccc(SC(C)CC)c(OC)c2)nc2ccc(C)cn12 (stereo not given)	?	?	?	?	16µM	0
CCC(C)c1ccc(S(=O)(=O)N2CCN(CC(O)CN3CCOCC3)CC2)cc1 (stereo not given)	0	5.8µM	0	0	0	0
c1ccc(-c2noc(CN3CCCC(OCc4ccccn4)C3)n2)cc1 (stereo not given)	0	0	0	0	0	0
C=CCn1nc([N+](=O)[O-])nc1Sc1cccc2cccnc12	?	8.2µM	?	3.26µM	?	?
COc1ccc(C2=NN(c3ccc(C(=O)O)cc3)C(c3ccc(OC)c(OC)c3)C2)cc1 (stereo not given)	?	0	0	18µM	3.3µM	0
C[C@@H](NCCCc1cccc(C(F)(F)F)c1)c1cccc2ccccc12	?	?	-	?	21µM	-
O=C(Nc1ccc(F)cc1F)c1cc(S(=O)(=O)N2CCCCC2)c[nH]1	18µM	?	-	-	-	-
O=C(Nc1ccc2oc(-c3ccc4ccccc4c3)nc2c1)c1ccc2c(c1)OCCO2	0	2.6µM	?	?	0	?
NS(=O)(=O)c1ccc(CNC(=O)/C=C/c2ccc(S(=O)(=O)N3CCOCC3)cc2)cc1	0	0	0	0	0	0
Cc1noc(C)c1CSCC(=O)N(C)CC(=O)Nc1ccc(Cl)c(Cl)c1	0	5.8µM	0	0	0	0
COc1ccc(C(NC(=O)CC(C)C)c2c(O)ccc3ccccc23)cc1 (stereo not given)	?	0	?	0	?	?
Cc1ccc(CCNC(=O)C(C)n2nc(C)c3c(C)n(-c4ccc(C)cc4)nc3c2=O)cc1 (stereo not given)	0	?	-	-	-	-
CCc1ccc2c(c1)C(=O)C(=O)N2CCS(=O)(=O)c1ccccc1	0	0	0	0	0	0
COc1ccc(C2CC(c3cccs3)=NN2C(=O)CCC(=O)O)cc1 (stereo not given)	0	0	0	0	0	0
Cc1ccc2c(c1)c(=O)c1ccccc1n2CCCC(=O)Nc1ccc(F)cc1F	0	0	-	-	-	-
Cc1c(Br)cnc2ccccc12	0	0	-	-	-	-
COc1ccccc1CCn1cnc(C)c1CC(C)C	?	0	?	-	-	?
COC(=O)/C(=C\c1cc(OC)c(OC)c(OC)c1)c1nc2ccccc2[nH]1	15µM	?	?	?	21µM	?
CN(C)c1ccc(C(CN)c2c[nH]c3ccccc23)cc1 (stereo not given)	0	0	0	0[1.84 µM]	0	0
CC1CCCC(C)N1CCCNC(=O)c1cc2c(s1)-c1ccccc1OC2 (stereo not given)	0	0	21µM	?	0	?
Cc1ccc(C)c(S(=O)(=O)C(C#N)c2nc3ccccc3nc2N2CCOCC2)c1 (stereo not given)	?	12µM	0	0	?	0
Cc1ccc(NC(=O)/C(=C\c2ccc([N+](=O)[O-])cc2)NC(=O)c2ccccc2)cc1	0	0	0	0	0	0
Cn1nc(-c2ccccc2)c(CO)c1Oc1ccc(F)cc1	0	0	0	0	21µM	0
